Assay results as given in PubChem BioAssay (NCATS).
The source made the active and inactive calls. The call rests on the fitted dose curve; in most records, active means well fitted curve in the direction sought with a large enough effect; inconclusive means small, poorly fitted or top-dose-only effect, or another doubt; inactive means no such curve, though single readings can be large or run the other way. Starred links: 1 amine or outer side, 2 acyl side, 3 side chain; linkers in the order of their positions; H or OH if unused. Positions of bridges follow the written chain, without caps; N, C: chain ends. Non-standard residues stand in square brackets, D forms with d. Residues, ends and D or L forms follow the SMILES beside them. ξ: configuration not given here. *: point of attachment. X3 = C[C@@H](Oc1ccc([C@H](N[*:1])C(=O)[*:2])cc1)[C@]1(/C=C\C(=O)[*:3])CO1; d(aIle) = CC[C@H](C)[C@@H](N)C(=O)O; X2 = CC(C)[C@@H](O)C(C)C(=O)*; ξNMeF = CNC(Cc1ccccc1)C(=O)O; ξT = CC(O)C(N)C(=O)O; ξS = NC(CO)C(=O)O

test: Inflammasome Signaling qHTS Counterscreen: IL-1-beta AlphaLISA counterscreen against the NCATS CANVASS Library (AID 1347381); conditions: Purified IL-1beta AlphaLISA signal interference counterscreen; series mostly up to 57.5 µM;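 further: cell-free check with purified IL-1β in medium and no THP-1 cells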
Excerpt: Natural products and their derivatives continue to be wellsprings of nascent therapeutic potential. However, many laboratories have limited resources for biological evaluation, leaving their previously isolated or synthesized compounds largely or completely untested. To address this issue, the Canvass library of natural products was assembled (https://tripod.nih.gov/canvass), in collaboration with academic and industry researchers, for quantitative high-throughput screening (qHTS) across a diverse set of cell-based and biochemical assays. The pure (>85% purity by liquid chromatography/mass spectrometry [LC/MS]) Canvass library of 346 natural products were submitted by 45 academic laboratories and companies around the world. We collected pure natural products to circumvent deconvolution and structure elucidation due to time and resource limitations. The library was formatted into 1536-well plates and evaluated in 50 qHTS (in an 11-pnt concentration series) bioassays with broad scope of disease-relevant mechanisms. The resulting data set from 50 different assays was then systematically analyzed to identify overall trends and specific natural products with interesting biological activities. Reported herein are the results of each individual qHTS and their corresponding assay protocol. A qHTS assay, based on AlphaLISA technology, was developed to screen the NCATS CANVASS library to look for novel inflammasome inhibitors. The assay detects IL-1B using AlphaLISA anti-IL-1B acceptor and donor beads. Human THP-1 cells were incubated with Canvass compound for 1 hr, followed by stimulation with lipopolysaccharide and ATP to induce inflammasome activation. […] National Center for Advancing Translational Sciences (NCATS), Rockville, MD National Institute of Health (NIH), Bethesda, Maryland
IL-1-beta-counterscreen qHTS protocol: 1. Four microliter of cell culture media (low control, columns 3-4) with 4 pg purified IL-1-beta (high control; columns 1-2 and 5-48) were dispensed into a 1536-well, solid white, tissue culture-treated assay plates using the BioRapTR dispenser. 2. 23 nL of compounds (in DMSO solution) or vehicle control (DMSO) were pin transferred into the assay plates using the Kalypsis pin-tool equipped with a 1536 well pin heads. 3. 1.5 uL AlphaLISA reagent 1 (6 ug/mL anti-IL-1-beta AlphaLISA acceptor beads + 0.6 nM anti-IL-1-beta biotinylated antibody final concentrations) was added using the BioRapTR dispenser. 4. The assay plates were incubated at room temperature for 1 hour. 5. 1.5 uL of AlphaLISA reagent 2 (24 ug/ml AlphaLISA SA-Donor beads, final concentration) was then added to the assay plates followed by a 30 min in the dark incubation at room temperature. 6. The AlphaLISA signal was read by the EnVision plate reader (PerkinElmer) using a 680 nm excitation and 615 nm emission filters.

Row | Compound | outcome
1 | C/C=C1/CN2CC[C@@]34c5ccccc5N(C)[C@@H]3[C@@H]2C[C@@H]1[C@H]4C(=O)OC | inactive
2 | C=C[C@]12C=CCN3CC[C@@]4(c5ccccc5NC(=O)[C@@H]4C1)[C@@H]32 | inactive
3 | C/C=C/[C@@H]1[C@H]2C[C@@H](C)CC[C@@H]2C(C)=C[C@H]1C(=O)c1c(O)c(-c2ccc(O)cc2)c[nH]c1=O | inactive
4 | CC[C@H]1CN2CCc3c([nH]c4cccc(OC)c34)[C@@H]2C[C@@H]1/C(=C\OC)C(=O)OC | inactive
5 | C/C(=C\[C@H](C)C(=O)C[C@H](O)CC1CC(=O)NC(=O)C1)[C@@H]1OC(=O)/C=C/CC/C=C/C=C/[C@@H]1C | inactive
6 | CO[C@@H](/C=C/CC/C=C/C(=O)O)[C@@H](O)[C@H](C)/C=C(\C)[C@H](O)[C@H](C)C(=O)CCCC1CC(=O)NC(=O)C1 | inactive
7 | COC1=C(C2=C(OC)C(=O)c3cc4c(c(O)c3C2=O)C(=O)O[C@H](C)C4)C(=O)c2c(cc3c(c2O)C(=O)O[C@H](C)C3)C1=O | inactive
8 | C=C(C)[C@H]1C(=O)c2c3c(cc4c5c(n1c24)[C@@]1(C)[C@@H](CC[C@H]2[C@](C)(/C=C/C=C(\C)C(=O)O)[C@@H](O)CC[C@@]21C)C5)C1=CC(C)(C)OC(C)(C)[C@H]1[C@@H]3O | inactive
9 | COC1C(O)C(C)OC(OC2C(Oc3cccc4c(O)c5c(=O)oc6ccc(C)c7c(=O)oc(c34)c5c67)OC(C)C(O)C2O)C1O (stereo not given) | inactive
10 | C=CC(C)(C)[C@@]12C[C@H]3C(=O)N/C(=C\c4cnc[nH]4)C(=O)N3[C@@H]1Nc1ccccc12 | inactive
11 | CC[C@@H]1CN2CCc3c([nH]c4cccc(OC)c34)[C@@H]2C[C@@H]1/C(=C\OC)C(=O)OC | inactive
12 | c1ccc2nc3c(cc2c1)[nH]c1ccccc13 | inactive
13 | CC(C)CC1C(=O)O[C@H](C(C)C)C(=O)N(C)C(CC(C)C)C(=O)O[C@@H](C(C)C)C(=O)N(C)C(CC(C)C)C(=O)O[C@H](C(C)C)C(=O)N(C)C(CC(C)C)C(=O)O[C@@H](C(C)C)C(=O)N1C (stereo not given in full) | inactive
14 | C/C=C(\C)C(=O)O[C@@H]1[C@@H](O)[C@@H]2O[C@H]3[C@H](O[C@@H](CCCCC)CCCCCCC(=O)CCC(=O)OC[C@@H](O2)[C@H]1OC(=O)/C=C/c1ccccc1)O[C@H](C)[C@H](OC(C)=O)[C@@H]3O | inactive
15 | CCCC[C@@H](C)/C=C1/CN2CCC[C@H]2[C@@](C)(O)[C@@H]1O | inactive
16 | C=C[C@H]1CN2CCc3c([nH]c4cccc(OC)c34)[C@@H]2C[C@@H]1/C(=C\OC)C(=O)OC | inactive
17 | C[C@]12CC(O)C3[C@@H](CC[C@@H]4C[C@@H](O)CC[C@]34CO)[C@@]1(O)CC[C@@H]2C1=CC(=O)OC1 (stereo not given in full) | inactive
18 | CC[C@@H]1CN2CCC3(Nc4cccc(OC)c4C3=O)[C@@H]2C[C@@H]1/C(=C\OC)C(=O)OC (stereo not given in full) | inactive

Row | Compound | outcome
19 | O[C@H]1C=C[C@@]23CCN(Cc4cc5c(cc42)OCO5)[C@@H]3C1 | inactive
20 | CO[C@H]1[C@H](O[C@H]2CC[C@]3(C=O)[C@H]4CC[C@]5(C)[C@@H](C6=CC(=O)OC6)CC[C@]5(O)[C@@H]4CC[C@]3(O)C2)O[C@H](C)[C@H](O)[C@@H]1OC | inactive
21 | C1=C2CCCN[C@H]2C2CC1[C@H]1CCCCN1C2 (stereo not given in full) | inactive
22 | CO[C@@]12c3c(C)cc(O)c4c(=O)occ(c34)C(=O)[C@@H]1[C@]13COC(=O)c4c(O)cc(C)c(c41)C(=O)[C@H]2[C@@H]3OC(C)=O | inactive
23 | CO[C@H]([C@@H](C)[C@H]1O[C@]1(C)C[C@H](C)/C=C/C=C(\C)[C@H]1O[C@@H](CC(=O)O)CC[C@@H]1C)[C@@H](C)O | inactive
24 | C/C=C1/CN2C3CC1C1=CCC(=O)N4c5ccccc5[C@@]3(C[C@@H]2C2=C[C@H]3C5CC6N(CC[C@@]67c6ccccc6N(C2=O)[C@@H]37)C/C5=C/C)[C@H]14 (stereo not given in full) | inactive
25 | CO[C@H]1C[C@H](O[C@H]2[C@@H](O)C[C@H](O[C@H]3CC[C@]4(C=O)[C@H]5CC[C@]6(C)C(C7=CC(=O)OC7)CC[C@]6(O)[C@@H]5CC[C@]4(O)C3)O[C@@H]2C)O[C@H](C)[C@H]1O[C@H]1C[C@@H](OC)[C@@H](O[C@@H]2O[C@H](CO)[C@@H](O)[C@H](O)[C@H]2O)[C@@H](C)O1 (stereo not given in full) | inactive
26 | C/C=C1/CN2CC[C@]34C(=C(C(=O)OC)[C@H]1C[C@H]23)Nc1ccccc14 | inactive
27 | CCCC[C@@H]1CC[C@H]2CCCC(CCCO)N12 (stereo not given in full) | inactive
28 | CC[C@H](C)[C@H]1NC(=O)[C@@H](NC(=O)C(C)[C@H](O)C(C)C)[C@@H](C)OC(=O)C2COC(=O)CNC(=O)/C=C\[C@]3(CO3)[C@@H](C)Oc3ccc(cc3)[C@H](NC1=O)C(=O)N(C)C(Cc1ccccc1)C(=O)NC(C(C)O)C(=O)N2 (stereo not given in full) (X2-T[d(aIle)][X3][ξNMeF][ξT][ξS]; ester 1-C; linker 3-6 via G) | inactive
29 | CC[C@]12C=CCN3CC[C@]4(C(=C(C(=O)OC)C1)Nc1ccccc14)[C@@H]32 | inactive
30 | CCCCC1CC[C@H]2CCCC(CCC)N12 (stereo not given in full) | inactive
31 | C[C@]12CC(O)C3[C@@H](CCC4C[C@@H](O)CC[C@@]43CO)[C@@]1(O)CC[C@@H]2C1=CC(=O)OC1 (stereo not given in full) | inactive
32 | C[C@]12CCC3[C@@H](CC[C@@H]4C[C@@H](O)CC[C@]34CO)[C@@]1(O)CC[C@@H]2C1=CC(=O)OC1 (stereo not given in full) | inactive
33 | C=CC(C)(C)[C@@]12C[C@H]3C(=O)N/C(=C/c4cnc[nH]4)C(=O)N3[C@@H]1Nc1ccccc12 | inactive
34 | CCC(=O)N[C@@H](C[C@H](C)C(Cl)(Cl)Cl)C(=O)N1C(=O)C=C(OC)[C@@H]1C[C@H](C)C(Cl)Cl | inactive
35 | C[N+](C)(C)CCc1c[nH]c2ccccc12 | inactive
